Bioassay records as filed in PubChem.
This is a sample that favours compounds with a hit; in the whole collection about 31% have one here.
CYP2C19 inh: human CYP2C19 inhibition; P33261; CYP2C19 Supersomes, luciferin-H EGE luminescence, 30 min; inhibition, % at 5 µM; 96,000 tested, 21% active; AID 778;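 active means CYP2C19 inhibition above a set limit at 5 µM in the primary screen, cut at about 50% in these data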;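 further: plate controls were negative control wells for no effect and 2.5 mM tranylcypromine positive control for full effect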
CYP2C9 inh: human CYP2C9 inhibition; inhibition, % at 5 µM; 96,000 tested, 20% active; AID 777; CYP2C9 Supersomes, luciferin-H conversion, luminescence;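 active means blocking of liver enzyme CYP2C9 beyond about 50% at 5 µM, limit read from the data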
Target sequence (P11712 whole entry, looked up): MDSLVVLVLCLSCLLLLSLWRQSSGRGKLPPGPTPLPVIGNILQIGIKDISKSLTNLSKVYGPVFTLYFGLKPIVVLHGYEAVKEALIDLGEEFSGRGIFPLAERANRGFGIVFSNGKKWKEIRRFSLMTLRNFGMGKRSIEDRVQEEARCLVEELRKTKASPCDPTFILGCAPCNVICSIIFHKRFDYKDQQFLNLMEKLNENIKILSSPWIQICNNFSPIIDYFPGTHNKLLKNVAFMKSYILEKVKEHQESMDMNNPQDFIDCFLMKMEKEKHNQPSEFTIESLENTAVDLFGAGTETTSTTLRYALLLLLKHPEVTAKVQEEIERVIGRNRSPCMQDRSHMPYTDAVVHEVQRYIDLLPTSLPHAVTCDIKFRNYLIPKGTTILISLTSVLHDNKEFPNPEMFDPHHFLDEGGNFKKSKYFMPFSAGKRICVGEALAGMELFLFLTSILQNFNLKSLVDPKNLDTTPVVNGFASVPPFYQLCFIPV
PLAP activator: activates human placental alkaline phosphatase; AID 696; purified PLAP enzyme, luminescent substrate read-out; hits give high values; activation fold at 20 µM; 96,000 tested, 1.2% active; in the data active means activation fold above about 2
CYP2C19 activ: activators of human cytochrome P450 2C19; activation factor at 5 µM; recombinant CYP2C19, luciferin-H EGE luminescence; hits give high values; 0 = fully inhibited enzyme, 1 = untreated enzyme; P33261; 96,000 tested, under 10 active;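 active means activation factor of at least 2 at 5 µM in the primary screen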;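 further: 0 = wells with 2.5 mM tranylcypromine and 1 = vehicle-only wells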
CYP2C9 activ: activators of human CYP2C9; activation factor at 5 µM; P11712; 96,000 tested, 1.4% active; recombinant CYP2C9, luciferin-H conversion, luminescence; hits give high values; factor 1 = untreated enzyme, 0 = blocked;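 active means activation factor of 2 or more for CYP2C9 at a 5 µM dose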;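 further: 0 = sulfaphenazole-blocked wells and 1 = vehicle-only wells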
* = called active by the depositor.

How did CCOC(=O)C(CSCC(=O)c1ccc(Cl)cc1Cl)NC(=O)OC(C)(C)C (stereo not drawn) do in these assays?
CYP2C19 inh: 96.9*; CYP2C9 inh: 87.6*; PLAP activator: 2*; CYP2C19 activ: 0; CYP2C9 activ: 0.1

Results for O=C(COC(=O)c1ccc(S(=O)(=O)NCc2ccco2)cc1)NCC1CCCCC1 ?
CYP2C19 inh: 17.3; CYP2C9 inh: 57.6*; PLAP activator: 0.9; CYP2C19 activ: 0.8; CYP2C9 activ: 0.4

How did COc1cccc(C2CC(c3cccs3)=NN2C(=O)CSC2=NN3CCCC(=O)N=C3S2)c1OC (stereo not drawn) do in these assays?
CYP2C19 inh: 75.5*; CYP2C9 inh: 82.7*; PLAP activator: 1.6; CYP2C19 activ: 0.2; CYP2C9 activ: 0.2

What do the screens show for `COC(=O)c1[nH]c2ccc(C)cc2c1NC(=O)CN1CCCC(C)(C)C1`?
CYP2C19 inh: 38.8; CYP2C9 inh: 18.1; PLAP activator: 1.5; CYP2C19 activ: 0.6; CYP2C9 activ: 0.8

What do the screens show for `CC1CC(C)CN(CC(=O)N2CCCc3c2c(=O)oc2ccc(OCc4ccccc4)cc32)C1` (stereo not drawn)?
CYP2C19 inh: 74.9*; CYP2C9 inh: 84.8*; PLAP activator: 1.7; CYP2C19 activ: 0.3; CYP2C9 activ: 0.2

How did CC(C)=CC(=O)Nc1ccccc1Br do in these assays?
CYP2C19 inh: 11.9; CYP2C9 inh: 2.2; PLAP activator: 0.8; CYP2C19 activ: 0.9; CYP2C9 activ: 1

Results for CC1(C)Cc2c(c(N3CCOCC3)nc3sc4c(NCc5ccccc5)nnnc4c23)CS1 ?
CYP2C19 inh: 57.4*; CYP2C9 inh: 98.5*; PLAP activator: 1.4; CYP2C19 activ: 0.4; CYP2C9 activ: 0

How did O=C1CSC(c2ccccc2F)N1c1cc(Cl)ccc1O (stereo not drawn) do in these assays?
CYP2C19 inh: 83.7*; CYP2C9 inh: -34.4; PLAP activator: 1.2; CYP2C19 activ: 0.2; CYP2C9 activ: 1.3

How did CCOC(=O)N1CCN(C(=O)CCSc2ccccc2)CC1 do in these assays?
CYP2C19 inh: 71.3*; CYP2C9 inh: 37.9; PLAP activator: 1.4; CYP2C19 activ: 0.3; CYP2C9 activ: 0.6

What do the screens show for `Cc1nn(CC(=O)NCc2cccnc2)c(=O)c2ccccc12`?
CYP2C19 inh: 16.6; CYP2C9 inh: -4.3; PLAP activator: 1.2; CYP2C19 activ: 0.8; CYP2C9 activ: 1

Results for C=CCn1c(C)cc(C(=O)CSc2nnc(-c3cccc(S(=O)(=O)N(CC)CC)c3)o2)c1C ?
CYP2C19 inh: 86.8*; CYP2C9 inh: 89.3*; PLAP activator: 0.9; CYP2C19 activ: 0.1; CYP2C9 activ: 0.1

Results for COc1ccc(CNC(=O)CN(Cc2ccc(Cl)cc2)S(=O)(=O)c2ccccc2)cc1 ?
CYP2C19 inh: 42.1; CYP2C9 inh: 34.4; PLAP activator: 0.6; CYP2C19 activ: 0.6; CYP2C9 activ: 0.7

Results for CN(/N=C/c1ccncc1)c1cnn(-c2ccc(F)c(Cl)c2)c(=O)c1Cl ?
CYP2C19 inh: 90.7*; CYP2C9 inh: 93.4*; PLAP activator: 1; CYP2C19 activ: 0.1; CYP2C9 activ: 0.1

How did Cc1ccc(-c2nc3cccnc3s2)cc1NS(=O)(=O)c1ccc2c(c1)OCCO2 do in these assays?
CYP2C19 inh: -13.5; CYP2C9 inh: 73.8*; PLAP activator: 1.6; CYP2C19 activ: 1.1; CYP2C9 activ: 0.3

How did CCn1cnc2c1c(=O)n(Cc1csc(-c3ccccc3)n1)c(=O)n2Cc1ccccc1 do in these assays?
CYP2C19 inh: 85.5*; CYP2C9 inh: 89.4*; PLAP activator: 1.5; CYP2C19 activ: 0.1; CYP2C9 activ: 0.1

Results for Clc1ccc(N2CCN(c3ncnc4c3oc3ccccc34)CC2)cc1 ?
CYP2C19 inh: 28.8; CYP2C9 inh: 8.7; PLAP activator: 0.8; CYP2C19 activ: 0.7; CYP2C9 activ: 0.9

How did COCCNC(=O)c1c[nH]c2ccc(S(=O)(=O)N3CCC4(CC3)OCCO4)cc2c1=O do in these assays?
CYP2C19 inh: 11.5; CYP2C9 inh: 19.8; PLAP activator: 1.2; CYP2C19 activ: 0.9; CYP2C9 activ: 0.8

What do the screens show for `CCc1ccc(N/C(SC)=C(/C#N)C(N)=O)cc1`?
CYP2C19 inh: 29.1; CYP2C9 inh: 49.5; PLAP activator: 0.9; CYP2C19 activ: 0.7; CYP2C9 activ: 0.5

Results for Cn1c(CO)cnc1SCc1ccc(Cl)cc1 ?
CYP2C19 inh: 83.6*; CYP2C9 inh: 17.4; PLAP activator: 0.9; CYP2C19 activ: 0.2; CYP2C9 activ: 0.8

Results for CCOc1ccc(S(=O)(=O)Nc2cccc(N(C)S(C)(=O)=O)c2)cc1 ?
CYP2C19 inh: 92.6*; CYP2C9 inh: -19.7; PLAP activator: 1.5; CYP2C19 activ: 0.1; CYP2C9 activ: 1.2

How did N#Cc1ccc(C(=O)Nc2ccc(N3CCN(C(=O)c4ccco4)CC3)cc2)c(F)c1 do in these assays?
CYP2C19 inh: 11.9; CYP2C9 inh: 19.6; PLAP activator: 0.8; CYP2C19 activ: 0.9; CYP2C9 activ: 0.8

What do the screens show for `COc1ccccc1NC(=O)CCCC(=O)OCC(F)(F)C(F)F`?
CYP2C19 inh: 87.1*; CYP2C9 inh: -181.9; PLAP activator: 1.2; CYP2C19 activ: 0.1; CYP2C9 activ: 2.8*

Results for Cc1cccc(NCc2nc3ccccc3n2Cc2ccccc2)c1 ?
CYP2C19 inh: 95.8*; CYP2C9 inh: 96.0*; PLAP activator: 20.4; CYP2C19 activ: 0; CYP2C9 activ: 0

How did CC(C)=C1C(=O)NN(c2ccc(F)c(Cl)c2)C1=O do in these assays?
CYP2C19 inh: -3.6; CYP2C9 inh: -2.0; PLAP activator: 1; CYP2C19 activ: 1; CYP2C9 activ: 1

What do the screens show for `COc1ccc(S(=O)(=O)NCc2ccc3c(c2)cc(C)n3C)cc1`?
CYP2C19 inh: 75.8*; CYP2C9 inh: 17.7; PLAP activator: 0.8; CYP2C19 activ: 0.2; CYP2C9 activ: 0.8

What do the screens show for `CCN=C(NCC)SC1CC(=O)N(c2cccc(OC)c2)C1=O` (stereo not drawn)?
CYP2C19 inh: 78.7*; CYP2C9 inh: -109.8; PLAP activator: 1.1; CYP2C19 activ: 0.2; CYP2C9 activ: 2.1*

Results for CCCOC(=O)C1=C(C)NC2=C(C(=O)CCC2)C1c1cc(OC)ccc1OC (stereo not drawn) ?
CYP2C19 inh: 66.7*; CYP2C9 inh: 77.7*; PLAP activator: 1; CYP2C19 activ: 0.3; CYP2C9 activ: 0.2

What do the screens show for `Cc1ccccc1C(=O)Nc1nc2n(n1)C(c1ccccc1)CC(=O)N2` (stereo not drawn)?
CYP2C19 inh: -31.4; CYP2C9 inh: 9.8; PLAP activator: 1.6; CYP2C19 activ: 1.3; CYP2C9 activ: 0.9

How did COc1ccc([N+](=O)[O-])cc1NC(=O)CC(C)c1ccccc1 (stereo not drawn) do in these assays?
CYP2C19 inh: 72.1*; CYP2C9 inh: -48.3; PLAP activator: 0.9; CYP2C19 activ: 0.3; CYP2C9 activ: 1.5

How did COC(=O)c1cc(OC)c(OC)cc1NC(=S)N1CCN(C)CC1 do in these assays?
CYP2C19 inh: 64.9*; CYP2C9 inh: 2.9; PLAP activator: 1.1; CYP2C19 activ: 0.4; CYP2C9 activ: 1

How did O=S(=O)(N1CCCCC1)n1c(Cc2ccccc2)nc2ccccc21 do in these assays?
CYP2C19 inh: 85.3*; CYP2C9 inh: 68.4*; PLAP activator: 1.2; CYP2C19 activ: 0.1; CYP2C9 activ: 0.3

Results for CCOc1cc(/C=C2\C(=O)N(c3nc(-c4ccc(Br)cc4)cs3)N=C2c2ccccc2)ccc1O ?
CYP2C19 inh: 25.1; CYP2C9 inh: 87.3*; PLAP activator: 0.6; CYP2C19 activ: 0.7; CYP2C9 activ: 0.1
